The nature of assay [1]: small molecules captured by biotinylated probe aFSTL3 – biochemical, small-molecule microarray, fluorescence 635/667, stem cell growth factor project, primary screen (AID 1064).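 Note: measures binding of the biotinylated anti-FSTL3 antibody to printed compounds.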 As to conditions: higher = more signal.
The nature of assay [2]: binders from COS7 lysate, DM2A8 probe, primary screen, torsin A project, cell lysate, small-molecule microarray, fluorescence 635/667 (AID 1065). As to conditions: higher = more signal, COS7 lysate expressing mutant human TOR1A.
Assay [3] is described as follows: small molecules captured by biotinylated probe aFGF2 – biochemical, small-molecule microarray, fluorescence 635/667, stem cell growth factor project, primary screen (AID 1067).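 Note: measures binding of biotinylated aFGF2 protein to printed compounds on slides; z-score merges feature fluorescence and signal-to-noise across triplicate slides.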 As to conditions: higher = more signal.
Assay [4] is described as follows: small molecules captured by biotinylated probe aFGF10 – biochemical, small-molecule microarray, fluorescence 635/667, stem cell growth factor project, primary screen (AID 1071).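 Note: score merges 667 nm spot intensity and signal to noise from triplicate slides.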 As to conditions: higher = more signal.
Assay [5] deals with Neurogenic locus notch homolog protein 2 (Homo sapiens) (UniProt Q04721). The experiment in a line: small molecules binding Notch2 protein – biochemical, small-molecule microarray, 635 nm fluorescence, stem cell growth factors, primary screen (AID 1073). Conditions: higher = more signal.
The target of assay [6] is Pro-neuregulin-1, membrane-bound isoform (Homo sapiens) (UniProt Q02297). As to the kind of experiment: small molecules binding neuregulin-1 protein – biochemical, small-molecule microarray, fluorescence 635/667, psychiatric disease protein project, primary screen (AID 1075).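 Note: score combines 667 nm spot fluorescence with signal to noise.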 As to conditions: NRG1 binding, 635 nm fluorescence, higher = more signal.
The test system of assay [7] is Neuregulin-1 EGF-like domain. The experiment in a line: small molecules binding NRG1 EGF domain – biochemical, small-molecule microarray, 635 nm fluorescence, primary screen (AID 1081).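 Note: binding of the protein to compounds printed on small-molecule microarray slides.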 As to conditions: higher = more signal.
The nature of assay [8]: FRG1 expression reporter modulators in myotubes – cell-based, C2C12 myotubes, firefly/Renilla luciferase, luminescence, FRG1 inhibition for FSHD, primary screen (AID 1084). Conditions: FRG1 promoter luciferase, higher = more signal, called active from +8 up or from −8 down.
The nature of assay [9]: small molecules captured by biotinylated probe aFST – biochemical, small-molecule microarray, fluorescence 635/667, stem cell growth factor project, primary screen (AID 1086).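 Note: score merges 667 nm fluorescence with signal-to-noise of each printed compound spot.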 Conditions: higher = more signal.
Assay [10] in a line: binders of probe aHhip on microarray, primary screen, stem cell growth factor project, biochemical, small-molecule microarray, fluorescence 635/667 (AID 1087).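 Note: score merges spot fluorescence at 667nm with spot signal to noise ratio.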 Conditions: higher = more signal.
For assay [11], the system named is PRMT1 (protein arginine N-methyltransferase 1). The experiment in a line: small molecules binding arginine methyltransferase PRMT1 – biochemical, small-molecule microarray, 635 nm fluorescence, primary screen (AID 1088).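 Note: binding of Prmt1 protein to compounds spotted on small-molecule microarray slides.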 As to conditions: higher = more signal.
A short description of assay [12]: growth effects on S. cerevisiae YJM789 – YJM789 clinical isolate, OD600, 24 h, basal, primary screen (AID 1089).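 Note: growth of clinical yeast isolate S. cerevisiae YJM 789 seeded 1000 cells per well; test concentration not given here.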 As to conditions: higher = more signal, called active from +8 up or from −8 down.
Assay [13] can be described thus: S. pombe growth modifiers, basal conditions – strain 972, OD600, 24 h, no modulator, primary screen (AID 1090).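 Note: basal condition with compound alone and no growth modifier present; test concentration not given here.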 Conditions: S. pombe 972 growth, higher = more signal, called active from +8 up or from −8 down.
Assay [14] can be described thus: budding yeast growth modifiers under rapamycin – strain BY4716, OD600, 96 h, primary screen (AID 1091). Note: test concentration not given here. Conditions: S. cerevisiae BY4716 + rapamycin, higher = more signal, called active from +8 up or from −8 down.
Assay [15] concerns the target Torsin-1A-interacting protein 2 (Homo sapiens) (UniProt Q8NFQ8). The experiment in a line: small molecules binding lysate-expressed LULL1 – cell lysate, human LULL1 lysate, 635/667 nm fluorescence, primary screen (AID 1092).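 Note: probe is lysate of COS7 cells overexpressing human LULL1; score merges per-feature 667 nm fluorescence with signal-to-noise.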 Conditions: small-molecule microarray, hLULL1 lysate binding, 635 nm fluorescence; higher = more signal.
Assay [16] can be described thus: optical density change of DRC41 E. coli – strain DRC41, OD650, 24 h, E. coli filamentation project, primary screen (AID 1093).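 Note: MC1000 strain lacking acrAB efflux and sulA so SOS filamentation is blocked; test concentration not given here.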 Conditions: E. coli DRC41 growth, higher = more signal, called active from +8 up or from −8 down.
A short description of assay [17]: probe aLefty2 binding to arrayed compounds – biochemical, biotinylated probe, 635/667 nm fluorescence, primary screen (AID 1094).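 Note: score merges spot fluorescence near 667 nm with spot signal-to-noise ratio.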 Conditions: small-molecule microarray, higher = more signal.
Assay [18] concerns Noggin (protein binding on small-molecule microarray). As to the kind of experiment: small molecules binding Noggin protein – biochemical, 635/667 nm fluorescence, primary screen (AID 1095).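 Note: score merges 667 nm feature fluorescence with signal to noise over triplicate slides.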 As to conditions: 635 nm fluorescence, higher = more signal.
Assay [19] concerns the target Neurogenic locus notch homolog protein 3 (Homo sapiens) (UniProt Q9UM47). The experiment in a line: small molecules binding NOTCH3 protein – biochemical, 635/667 nm fluorescence, primary screen (AID 1096). As to conditions: small-molecule microarray, 635 nm fluorescence, higher = more signal.
The nature of assay [20]: probe aEGFR binding to arrayed compounds – biochemical, biotinylated probe, 635/667 nm fluorescence, primary screen (AID 1097).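 Note: probe is a biotinylated anti-EGFR antibody binding compounds printed on slides; score combines fluorescence near 667 nm and signal to noise of each spot.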 Conditions: small-molecule microarray, higher = more signal.

Activity calls are given as the source filed them.

Sequence of Pro-neuregulin-1, membrane-bound isoform (Homo sapiens) (Q02297 whole entry, looked up, the tested form may be a part, canonical isoform): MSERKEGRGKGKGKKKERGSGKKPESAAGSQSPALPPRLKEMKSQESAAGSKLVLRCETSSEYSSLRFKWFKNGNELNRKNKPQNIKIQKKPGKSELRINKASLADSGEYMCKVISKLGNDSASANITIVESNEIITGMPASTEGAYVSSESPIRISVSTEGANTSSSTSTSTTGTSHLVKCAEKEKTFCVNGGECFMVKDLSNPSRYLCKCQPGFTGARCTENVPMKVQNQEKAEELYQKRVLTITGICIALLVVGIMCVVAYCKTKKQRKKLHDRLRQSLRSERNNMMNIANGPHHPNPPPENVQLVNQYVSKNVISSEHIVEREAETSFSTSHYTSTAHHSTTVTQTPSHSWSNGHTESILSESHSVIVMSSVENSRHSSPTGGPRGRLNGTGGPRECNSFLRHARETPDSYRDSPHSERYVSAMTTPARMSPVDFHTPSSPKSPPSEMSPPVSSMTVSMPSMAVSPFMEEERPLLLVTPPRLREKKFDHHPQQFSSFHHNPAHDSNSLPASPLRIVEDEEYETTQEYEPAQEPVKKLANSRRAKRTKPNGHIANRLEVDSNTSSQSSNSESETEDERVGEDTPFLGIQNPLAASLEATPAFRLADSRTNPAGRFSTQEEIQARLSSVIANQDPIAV
Sequence of Neurogenic locus notch homolog protein 2 (Homo sapiens) (Q04721 whole entry, looked up, canonical isoform): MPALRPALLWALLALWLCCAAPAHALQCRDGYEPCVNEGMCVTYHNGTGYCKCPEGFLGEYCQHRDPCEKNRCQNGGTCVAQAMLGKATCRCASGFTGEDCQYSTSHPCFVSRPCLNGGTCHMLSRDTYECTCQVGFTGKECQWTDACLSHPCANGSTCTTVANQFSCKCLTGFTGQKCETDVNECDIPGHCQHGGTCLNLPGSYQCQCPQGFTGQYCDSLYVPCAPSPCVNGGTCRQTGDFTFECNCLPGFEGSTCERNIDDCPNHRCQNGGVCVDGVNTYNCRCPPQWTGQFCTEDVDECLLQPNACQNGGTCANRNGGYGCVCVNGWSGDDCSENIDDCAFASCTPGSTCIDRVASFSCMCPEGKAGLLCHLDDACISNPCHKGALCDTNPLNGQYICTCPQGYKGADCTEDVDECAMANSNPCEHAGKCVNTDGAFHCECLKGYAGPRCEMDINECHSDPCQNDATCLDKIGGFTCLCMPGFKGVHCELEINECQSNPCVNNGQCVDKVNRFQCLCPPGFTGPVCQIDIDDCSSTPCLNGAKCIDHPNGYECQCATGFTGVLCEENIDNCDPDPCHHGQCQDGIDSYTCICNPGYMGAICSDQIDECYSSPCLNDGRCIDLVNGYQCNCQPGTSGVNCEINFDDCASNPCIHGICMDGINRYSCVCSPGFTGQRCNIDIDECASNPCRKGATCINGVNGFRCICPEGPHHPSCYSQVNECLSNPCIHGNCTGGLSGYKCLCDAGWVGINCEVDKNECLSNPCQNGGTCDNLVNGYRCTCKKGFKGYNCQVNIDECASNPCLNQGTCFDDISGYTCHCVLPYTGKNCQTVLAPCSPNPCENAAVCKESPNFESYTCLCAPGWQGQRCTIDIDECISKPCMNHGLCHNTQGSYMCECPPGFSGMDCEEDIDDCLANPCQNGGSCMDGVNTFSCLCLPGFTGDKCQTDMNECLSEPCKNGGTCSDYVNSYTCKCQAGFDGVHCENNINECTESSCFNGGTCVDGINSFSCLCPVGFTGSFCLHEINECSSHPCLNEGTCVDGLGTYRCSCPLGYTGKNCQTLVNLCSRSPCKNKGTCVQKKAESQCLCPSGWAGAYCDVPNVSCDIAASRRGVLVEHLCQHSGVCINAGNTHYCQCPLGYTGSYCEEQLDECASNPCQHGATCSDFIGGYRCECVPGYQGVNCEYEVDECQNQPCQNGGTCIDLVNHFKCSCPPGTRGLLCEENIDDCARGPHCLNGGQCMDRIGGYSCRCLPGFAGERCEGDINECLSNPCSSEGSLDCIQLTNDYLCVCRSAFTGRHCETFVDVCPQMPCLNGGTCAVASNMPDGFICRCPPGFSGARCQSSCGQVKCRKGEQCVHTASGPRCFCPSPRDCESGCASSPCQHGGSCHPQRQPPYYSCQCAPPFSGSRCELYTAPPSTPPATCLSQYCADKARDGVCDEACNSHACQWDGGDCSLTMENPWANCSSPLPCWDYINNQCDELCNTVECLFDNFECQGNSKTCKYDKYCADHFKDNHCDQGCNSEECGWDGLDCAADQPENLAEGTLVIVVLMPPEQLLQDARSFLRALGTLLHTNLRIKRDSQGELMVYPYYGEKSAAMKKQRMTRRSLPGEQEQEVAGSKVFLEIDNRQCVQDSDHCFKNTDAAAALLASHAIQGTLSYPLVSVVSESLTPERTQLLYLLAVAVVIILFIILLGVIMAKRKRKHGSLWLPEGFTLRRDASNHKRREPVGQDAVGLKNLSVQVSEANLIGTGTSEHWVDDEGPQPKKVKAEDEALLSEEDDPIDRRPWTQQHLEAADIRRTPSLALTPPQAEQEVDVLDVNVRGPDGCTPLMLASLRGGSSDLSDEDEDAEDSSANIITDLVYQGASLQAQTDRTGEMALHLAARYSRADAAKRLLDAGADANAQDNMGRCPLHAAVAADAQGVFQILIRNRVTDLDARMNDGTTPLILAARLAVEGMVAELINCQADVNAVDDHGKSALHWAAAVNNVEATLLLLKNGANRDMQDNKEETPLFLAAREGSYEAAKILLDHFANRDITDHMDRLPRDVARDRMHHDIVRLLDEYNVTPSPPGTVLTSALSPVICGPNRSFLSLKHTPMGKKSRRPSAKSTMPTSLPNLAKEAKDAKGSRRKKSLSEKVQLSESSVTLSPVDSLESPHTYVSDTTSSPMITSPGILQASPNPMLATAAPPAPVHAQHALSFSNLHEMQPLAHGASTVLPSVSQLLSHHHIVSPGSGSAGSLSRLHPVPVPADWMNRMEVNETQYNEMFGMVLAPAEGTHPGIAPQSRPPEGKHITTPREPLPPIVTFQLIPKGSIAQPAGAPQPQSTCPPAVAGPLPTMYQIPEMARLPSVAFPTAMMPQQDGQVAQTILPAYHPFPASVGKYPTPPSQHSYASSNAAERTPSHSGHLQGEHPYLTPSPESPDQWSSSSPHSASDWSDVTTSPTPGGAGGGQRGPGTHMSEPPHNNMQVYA
Sequence of Torsin-1A-interacting protein 2 (Homo sapiens) (Q8NFQ8 whole entry, looked up): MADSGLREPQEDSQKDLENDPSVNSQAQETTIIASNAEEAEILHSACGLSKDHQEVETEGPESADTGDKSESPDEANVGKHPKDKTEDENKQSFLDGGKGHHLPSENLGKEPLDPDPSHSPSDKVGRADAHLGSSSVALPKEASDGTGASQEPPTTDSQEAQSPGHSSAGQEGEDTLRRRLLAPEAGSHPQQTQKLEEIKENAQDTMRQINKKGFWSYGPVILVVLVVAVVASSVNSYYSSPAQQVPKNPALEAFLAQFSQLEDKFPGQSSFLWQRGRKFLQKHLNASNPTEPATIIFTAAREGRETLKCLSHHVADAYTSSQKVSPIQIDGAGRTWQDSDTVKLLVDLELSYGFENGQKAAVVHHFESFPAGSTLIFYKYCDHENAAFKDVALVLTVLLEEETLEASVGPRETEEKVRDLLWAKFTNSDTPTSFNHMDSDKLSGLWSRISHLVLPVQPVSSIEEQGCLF

Regarding `Cc1ccc(S[C@]2(C(=O)NCC(F)(F)F)CC(=O)N(Cc3ccccc3)[C@@H]2c2ccc(CO)cc2I)cc1`, the composite z-score in assay [1] is 0.512; in assay [2], 0.156; in assay [3] it was -0.0502; in assay [4], 0.284; in [5], 0.0341; in assay [6], 1.82. For the same molecule, the composite z-score is 0.923 in assay [7]; 0.164 in assay [9]; -0.236 in assay [10]; 0.29 in [11]; 1.62 in [15]; 0.496 in assay [17]. Moreover, the composite z-score in [18] was -0.315; in [19], 0.233; in [20], -0.118. Moreover, the z-score in assay [8] is -0.646 (inactive); in assay [12], -3.01 (inactive); in [13], -2.23 (inactive); in assay [14] it was 0.854 (inactive); in assay [16], -0.161 (inactive).
In the case of `COC(=O)c1c2oc(c1C(=O)OC)C(=O)N(Cc1ccccc1)Cc1cn(nn1)C[C@H](Cc1ccccc1)NC(=O)N[C@H](CO)CC2`, the composite z-score in assay [1] was -0.462; in assay [2], -0.277; in assay [3], -0.105; in [4] it was 0.138; in [5], -0.0194; in assay [6], 0.229. Besides, the composite z-score in assay [7] is 1.1; in [9], 0.0118; in [10], 0.0092; in assay [11], 0.707; in [15] it was 1.69; in assay [17], -0.256. The values for the composite z-score in [18], in [19] and in assay [20] were 0.698, 0.43 and -0.11, respectively. The z-score in [8] is -0.736 (inactive); in [12], -3.16 (inactive); in assay [13] it was -1.15 (inactive); in assay [14] it was 0.0108 (inactive); in assay [16] it was 0.101 (inactive).
Turning to `O=C1O[C@H](c2ccccc2)[C@H](c2ccccc2)N2[C@H]1[C@@H](C(=O)Nc1nc3ccccc3s1)[C@]1(C(=O)Nc3ccc(C#CC4(O)CCCCCC4)cc31)[C@H]2c1ccccc1OCCO`, the composite z-score is -0.411 in [1]; 0.0728 in assay [2]; -0.048 in assay [3]; 1.05 in [4]; 1.23 in assay [5]; 0.77 in assay [6]. Also, the composite z-score is 1.07 in assay [7]; 0.492 in [9]; -0.0994 in [10]; 1.54 in assay [11]; 3.08 in assay [15]; -0.118 in assay [17]. Further, the composite z-score in assay [18] is 0.971; in [19], 1.06; in assay [20] it was -0.0564. In addition, the z-score in assay [8] is 0.435 (inactive); in [12] it was 1.87 (inactive); in assay [13], 1.91 (inactive); in assay [14], 3.32 (inactive); in [16], 0.149 (inactive).
As for `COc1cc2c(cc1OC)CN(C(=O)[C@@H]1[C@H]3C(=O)O[C@H](c4ccccc4)[C@H](c4ccccc4)N3[C@H](c3ccc(OCCO)cc3)[C@@]13C(=O)Nc1ccccc13)CC2`, the composite z-score in [1] is -0.164; in assay [2], 0.562; in assay [3], 0.0373; in assay [4], 1.01; in assay [5] it was 1.16; in [6] it was 1.42. Moreover, the composite z-score in [7] was 1.23; in [9], 0.29; in assay [10] it was 0.0139; in assay [11], 1.54; in [15] it was 3; in assay [17] it was -0.126. Also, the composite z-score in [18] was 1.32; in assay [19] it was 1.15; in [20], 0.134. For the same molecule, the z-score in assay [8] was 2.03 (inactive); in assay [12] it was 3.17 (inactive); in assay [13] it was 1.16 (inactive); in assay [14], 5.44 (inactive); in [16], 0.761 (inactive).
In the case of `CCOC(=O)C[C@H]1[C@H](OC(=O)Cc2ccc3c(c2)OCO3)[C@@H](NC(=O)Cc2ccc(OC)cc2)c2cc(OCCCO)ccc2N1C(=O)c1ccc2ccccc2n1`, the composite z-score in assay [1] is -0.362; in assay [2] it was 0.401; in assay [3], -0.104; in assay [4] it was 0.466; in assay [5], 0.255; in assay [6], 0.371. For the same molecule, the composite z-score in [7] was 0.752; in [9], 0.103; in [10], -0.274; in assay [11], 0.317; in [15], 0.708; in assay [17], -0.137. Also, the composite z-score was 0.14 in assay [18], 0.32 in assay [19] and -0.146 in assay [20]. Also, the z-score in assay [8] was -3.56 (inactive); in assay [12], -2.05 (inactive); in [13] it was -1.34 (inactive); in assay [14], 0.758 (inactive); in assay [16], 2.08 (inactive).
As to `OCC1CC(c2ccccc2)=NO1` (stereo not given), the composite z-score is -0.315 in assay [1]; 0.239 in assay [2]; -0.0242 in [3]; 0.202 in assay [4]; -0.244 in assay [5]; -0.584 in assay [6]. Also, the composite z-score in assay [7] was -0.164; in [9], 0.127; in assay [10], 0.235; in assay [11], -1.11; in [15], -1.3; in assay [17], -0.119. The composite z-score in [18] is 0.397; in assay [19], -0.473; in [20] it was -0.068. The z-score was 0.557 (inactive) in [8]; -0.248 (inactive) in assay [12]; -0.0256 (inactive) in assay [13]; 0.368 (inactive) in [14]; 0.677 (inactive) in assay [16].
For `C=CCN1C(=O)[C@@]2(CCS(=O)(=O)c3ccccc3)N=C(c3ccc(OCCCO)cc3)O[C@H]2c2ccccc21`, the composite z-score came out at 0.162 in [1]; 0.42 in [2]; 0.0076 in assay [3]; 0.362 in [4]; 1.44 in assay [5]; 1.72 in [6]. The composite z-score in assay [7] is 1.24; in assay [9], 1.03; in [10] it was -0.0672; in assay [11], 1.54; in [15] it was 2.88; in assay [17], -0.0177. Further, the composite z-score in assay [18] is 1.43; in assay [19] it was 1.12; in assay [20] it was 0.154. For the same molecule, the z-score in [8] was -3.77 (inactive); in assay [12] it was 0.15 (inactive); in [13], -0.0698 (inactive); in assay [14], 3.13 (inactive); in assay [16], 0.192 (inactive).

(Values after PubChem BioAssay.)
